# Reference: PubChem BioAssay (NCATS)
# Records with an inconclusive call do not appear. A call without a number means that no potency is given here. Activity calls are given as the source filed them. The call rests on the fitted dose curve; in most records, active means well fitted cell-killing curve with a large enough effect; inconclusive means small, poorly fitted or top-dose-only effect, or effect the other way; inactive means no such curve, though single readings can be large or run the other way.
# Test: Viability qHTS for spleen associated tyrosine kinase inhibitor (SYKi) naive MV4-11 cells (AID 1963823); further: nearly all actives have a fitted effect of over 40% in size
# Details: MV4-11 AML viability, CellTiter-Glo luminescence, 72 h; series mostly up to 45 µM
# In short: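 Compounds were dispensed acoustically onto plates, MV4-11 cells (SYKi-naive) added at 500 per well, and plates incubated 72 hr at 37 C. CellTiter-Glo was added and luminescence measured after 10 min.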
# Potency means the concentration at half of the fitted maximal effect.
row,Structure (SMILES),Potency
1,C[C@@H]1CC(=O)Nc2cccc(-c3cnn(C(C)(C)C)c3)c2N1,14.8 µM (active)
2,O=C1c2cccc(O)c2C(=O)c2c(O)cccc21,inactive
3,Cc1nnc(C(C)C)n1C1CC2CCC(C1)N2CCC(NC(=O)C1CCC(F)(F)CC1)c1ccccc1 (centres undefined),inactive
4,COc1cccc2c1c(O)c(C(=O)N(C)c1ccc(C(F)(F)F)cc1)c(=O)n2C,inactive
5,CC1=C(/C=C/C(C)=C/C=C/C(C)=C/C=C/C=C(C)/C=C/C=C(C)/C=C/C2=C(C)CCCC2(C)C)C(C)(C)CCC1,23.5 µM (active)
6,CC(C)(C)C(=O)OCOC(=O)[C@@H]1N2C(=O)[C@@H](NC(=O)[C@H](N)c3ccccc3)[C@H]2SC1(C)C,inactive
7,COc1cc(NS(=O)(=O)c2ccc(N)cc2)nc(C)n1,inactive
8,COc1cc(C(=O)NCCCCCC(=O)O)cc(OC)c1OC,inactive
9,Cc1cc2c(C(C)C)c(O)c(O)c(C=O)c2c(O)c1-c1c(C)cc2c(C(C)C)c(O)c(O)c(C=O)c2c1O,6.61 µM (active)
10,C[C@@H](O)[C@H]1C(=O)N2C(C(=O)O)=C(S[C@@H]3CN[C@H](CNS(N)(=O)=O)C3)[C@H](C)[C@H]12,inactive
11,CCCCCCCCCCC(CO)CCCCCCCC (centres undefined),inactive
12,C[C@H](CCC(=O)O)[C@H]1CC[C@H]2[C@@H]3[C@H](O)C[C@@H]4C[C@H](O)CC[C@]4(C)[C@H]3CC[C@]12C,inactive
13,Cc1ccc(S(=O)(=O)Cc2nc(-c3ccc(C(=O)NCc4cccnc4)cc3)oc2C)cc1,0.0118 µM (active)
14,CCCC(CCC)(C(=O)OCC)C(=O)OCC,inactive
